In all, about 96,000 compounds went through this assay and about 1,200 (1.2%) were called active. This is one part of a sample in which actives are shown more often than they occur. Cut-off read from the data, not from the text of the source: active = activation fold above about 2; inactive = the rest.

Chain of Alkaline phosphatase, placental type (Homo sapiens) (P05187 whole entry, looked up): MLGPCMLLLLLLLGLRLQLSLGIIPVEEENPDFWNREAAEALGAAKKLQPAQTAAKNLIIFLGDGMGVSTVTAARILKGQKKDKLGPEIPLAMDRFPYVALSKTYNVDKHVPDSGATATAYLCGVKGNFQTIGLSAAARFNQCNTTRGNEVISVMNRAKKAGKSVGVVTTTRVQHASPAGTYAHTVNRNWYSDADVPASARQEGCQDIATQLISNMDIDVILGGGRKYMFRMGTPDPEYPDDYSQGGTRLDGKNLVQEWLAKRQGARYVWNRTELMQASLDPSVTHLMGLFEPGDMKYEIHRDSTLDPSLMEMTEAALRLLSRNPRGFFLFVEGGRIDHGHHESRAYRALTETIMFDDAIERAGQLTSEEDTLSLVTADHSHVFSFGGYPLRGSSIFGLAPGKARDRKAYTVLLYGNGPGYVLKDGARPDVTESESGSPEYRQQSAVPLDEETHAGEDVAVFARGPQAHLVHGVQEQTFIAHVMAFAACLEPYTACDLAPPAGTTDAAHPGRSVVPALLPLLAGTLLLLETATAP

The experiment addresses Alkaline phosphatase, placental type (Homo sapiens) (UniProt P05187). The experiment in a line: PLAP enzyme activators, biochemical, luminescence, HTS (AID 696). The settings on record: purified PLAP enzyme, luminescent substrate read-out; at 20 µM; hits give high values.
Regarding `CN1/C(=c2/s/c(=C3/C(=O)N(c4ccccc4)NC3=Nc3ccccc3)n(C)c2=O)C(C)(C)c2ccccc21`, the activation fold was 0.7 (inactive).
In the case of `CCCSc1nc2c(c(=O)[nH]c(=O)n2C)n1CCc1ccccc1`, the activation fold was 0.9 (inactive).
Take `O=C(Nc1ncccn1)c1cccs1`: the activation fold is 0.9 (inactive).
The same measure for `O=C(CCOc1ccccc1)NCc1ccccc1`: 0.8 (inactive); for `CCCCNC(=S)NNC(=O)c1cc(C)on1`: 2 (active).
With `O=C(COc1ccccc1)Nc1nonc1NC(=O)COc1ccccc1`, the activation fold is 0.9 (inactive).
For `COc1ccc(NC(C)=O)cc1NC(=O)CN1CCN(C2c3ccccc3-c3ccccc32)CC1`, the activation fold was 2.8 (active).
With `Cn1c(-c2sc3cc(C(F)(F)F)cnc3c2-c2ccccc2)n[nH]c1=S`, the activation fold is 2.6 (active).
To `COc1ccc(NC(C)=O)cc1NC(=O)CN1CCN(c2ccccn2)CC1` belongs 1 (inactive).
As for `Cc1cc(C(=O)NCCCc2ccccc2)no1`, the activation fold was 0.9 (inactive).
To `O=C(CN1C(=O)COc2ccccc21)Nc1ccc(F)cc1` belongs 2.5 (active); to `CN(C)Cc1ccccc1C1(O)c2ccccc2CSc2ccccc21` (stereo not given), 1.1 (inactive).
On to `Cc1nc2nc(C)c(CCC(=O)N3CCN(c4ccccc4)CC3)c(C)n2n1`, for which the activation fold was 0.8 (inactive).
`Cc1cccc(NC(=S)Nc2ccc(Br)cc2)c1`: the activation fold was 1.2 (inactive).
Regarding `CCOC(=O)CSc1nnc(CNC(=O)Cc2ccccc2)n1-c1ccccc1OC`, the activation fold was 1 (inactive).
Consider `CCC1Oc2ccc(Cl)cc2N(CC(=O)O)C1=O` (stereo not given), for which the activation fold was 1 (inactive).
For the compound `CC(C)(C)N1CC(c2nc3ccccc3n2Cc2ccc(F)cc2)CC1=O` (stereo not given), the activation fold is 1.1 (inactive).
For `CCOc1ccc(Nc2nc(Cc3nnc(SCC(=O)c4ccc(C)cc4)o3)cs2)cc1`, the activation fold was 0.7 (inactive).
Take `Cc1cccc(N(CC(=O)N=Nc2c(O)[nH]c3ccccc23)S(C)(=O)=O)c1C`: the activation fold is 1.9 (inactive).
Regarding `CCOC(=O)C1=NNC2(c3ccc(Cl)cc3)C(=O)N(c3cc(C)cc(C)c3)C(=O)C12` (stereo not given), the activation fold is 1.1 (inactive).
With `Cc1occc1C(=O)Nc1nnc(-c2ccncc2)s1`, the activation fold was 1 (inactive).
`CCOC(=O)c1c(NC(=O)CCCN2CCOCC2)sc2c1CC(C)(C)OC2`: the activation fold was 1.5 (inactive).
On to `CC1CCCN(C(C(=O)Nc2ccc(C(C)C)cc2)c2ccc3c(c2)OCO3)C1` (stereo not given), for which the activation fold was 1.6 (inactive).
As to `COC(=O)c1ccc(NC(=O)c2ccco2)cc1`, the activation fold is 0.8 (inactive).
As to `O=C(CN1CCSCC1)N/N=C/c1ccc(F)cc1F`, the activation fold was 1 (inactive).
In the case of `Cc1cccc(N2C(=O)SC(N(CC(=O)O)c3cccc(C)c3)C2=O)c1` (stereo not given), the activation fold is 2.2 (active).
Regarding `C/C(=N\NC(=O)Cc1ccc(Cl)cc1)c1ccccn1`, the activation fold is 1.8 (inactive).
In the case of `COCCCn1c(SCc2cccc(OC)c2)nc2cc(OC)c(OC)cc2c1=N`, the activation fold is 1.5 (inactive).
With `CCN(CC)C(=O)CSC1c2ccccc2C(=O)N1c1ccccc1` (stereo not given), the activation fold is 1.1 (inactive).
As to `CCOc1ccc2nc(NCCNS(=O)(=O)c3ccccc3)c(C#N)cc2c1`, the activation fold is 1 (inactive).

The values are drawn from PubChem BioAssay AID696 (Sanford-Burnham Center for Chemical Genomics, 2007).
